Results on three compounds are retold here after PubChem BioAssay (EPA / NIEHS).

What all share (conditions): mRNA level, 48 h; actives raise or lower the signal
Read-out in assay [1]: JUN Transcription Factor, JUN (gene 3725)
Put plainly: LTEA_HepaRG_JUN: Life Technologies and Expression Analysis (LTEA) Assay for JUN Transcription Factor using HepaRG (AID 2283513). The method in brief:
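Differentiated HepaRG cells were exposed to chemicals for 48 h in serum-free induction medium, 8 concentrations from 100 uM in half-log steps, 0.5% DMSO vehicle, in duplicate. JUN mRNA was quantified by TaqMan qRT-PCR, normalized to ACTB, GAPDH, POLR2A.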

Read-out in assay [2]: Lipase C (LIPC), LIPC (gene 3990)
Put plainly: LTEA_HepaRG_LIPC: Life Technologies and Expression Analysis (LTEA) Assay for Lipase C (LIPC) using HepaRG (AID 2283514). An outline of the steps: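 Differentiated human HepaRG cells in serum-free induction medium were exposed in duplicate for 48 h to eight concentrations (top 100 uM, half-log steps, 0.5% DMSO). LIPC mRNA was quantified by TaqMan qRT-PCR, normalized to ACTB, GAPDH and POLR2A, with bidirectional fitting versus DMSO.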

Read-out in assay [3]: Lipoprotein lipase (LPL), LPL (gene 4023)
Put plainly: LTEA_HepaRG_LPL: Life Technologies and Expression Analysis (LTEA) Assay for Lipoprotein lipase (LPL) using HepaRG (AID 2283515). The method in brief:
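Differentiated human HepaRG cells in serum-free induction medium were exposed in duplicate for 48 h to eight half-log concentrations (top 100 uM) in 0.5% DMSO. LPL mRNA was quantified by TaqMan qRT-PCR, normalized to ACTB, GAPDH and POLR2A.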

Read-out in assay [4]: MicroRNA 122 (MIR122), gene 406906
Put plainly: LTEA_HepaRG_MIR122: Life Technologies and Expression Analysis (LTEA) Assay for MicroRNA 122 (MIR122) using HepaRG (AID 2283516). Also: the transcript read is the microRNA miR-122. The method in brief: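 Differentiated human HepaRG cells were exposed 48 h in serum-free induction medium to eight half-log concentrations (top 100 uM, 0.5% DMSO). Transcript level was measured by TaqMan qRT-PCR, normalized to ACTB, GAPDH and POLR2A, and fitted bidirectionally versus DMSO.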

Read-out in assay [5]: matrix metalloproteinase-10 (MMP10), MMP10 (gene 4319)
Put plainly: LTEA_HepaRG_MMP10: Life Technologies and Expression Analysis (LTEA) Assay for matrix metalloproteinase-10 (MMP10) using HepaRG (AID 2283517). The method in brief:
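HepaRG, collagen I, ~100,000 cells/well; serum-free induction medium; 48 h exposure, duplicate, 8-pt half-log to 100 uM, 0.5% DMSO. Readout: TaqMan qRT-PCR, normalized to ACTB/GAPDH/POLR2A; bidirectional fit vs DMSO.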

Read-out in another assay: MYC, MYC (gene 4609)
Put plainly: LTEA_HepaRG_MYC: Life Technologies and Expression Analysis (LTEA) Assay for MYC using HepaRG (AID 2283518). An outline of the steps:
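Expression changes were scored by TaqMan qRT-PCR with ACTB, GAPDH and POLR2A normalization. Cultures in serum-free induction medium received duplicate 8-point concentration series, highest 100 uM, for 48 h; DMSO (0.5%) served as baseline.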

Read-out in assay [6]: Paternally Expressed 10 (PEG10), PEG10 (gene 23089)
Put plainly: LTEA_HepaRG_PEG10: Life Technologies and Expression Analysis (LTEA) Assay for Paternally Expressed 10 (PEG10) using HepaRG (AID 2283520). An outline of the steps: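 Differentiated HepaRG cells, plated 48 h then switched to serum-free induction medium, were exposed in duplicate for 48 h to eight half-log concentrations topping at 100 uM in 0.5% DMSO. PEG10 mRNA was quantified by TaqMan qRT-PCR, normalised to ACTB, GAPDH and POLR2A.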

Read-out in assay [7]: Nuclear factor NF-kappa-B p105 subunit (Homo sapiens) (UniProt P19838)
Put plainly: LTEA_HepaRG_NFKB1: Life Technologies and Expression Analysis (LTEA) Assay for Nuclear Factor Kappa B Subunit 1 (NFKB1) using HepaRG (AID 2283521).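 Also: TaqMan qRT-PCR transcript normalised to ACTB GAPDH and POLR2A housekeeping genes.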 The method in brief:
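Human HepaRG cells receive eight half-log concentrations, highest 100 uM, for 48 h. NFKB1 expression is then quantified by qRT-PCR and analysed for up- or down-regulation relative to 0.5% DMSO vehicle.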

Read-out in assay [8]: Protein phosphatase 2A (PPP2R4), PTPA (gene 5524)
Put plainly: LTEA_HepaRG_PPP2R4: Life Technologies and Expression Analysis (LTEA) Assay for Protein phosphatase 2A (PPP2R4) using HepaRG (AID 2283522). An outline of the steps:
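Differentiated HepaRG cells in serum-free induction medium were exposed in duplicate for 48 h to eight concentrations, top 100 uM with half-log dilutions, in 0.5% DMSO. PPP2R4 mRNA was quantified by TaqMan qRT-PCR, normalized to ACTB, GAPDH and POLR2A.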

Read-out in assay [9]: Phosphatase and tensin (PTEN), PTEN (gene 5728)
Put plainly: LTEA_HepaRG_PTEN: Life Technologies and Expression Analysis (LTEA) Assay for Phosphatase and tensin (PTEN) using HepaRG (AID 2283523). An outline of the steps:
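Differentiated human HepaRG cells, plated 48 h then switched to serum-free induction medium, were exposed in duplicate for 48 h to eight half-log concentrations up to 100 uM in 0.5% DMSO. PTEN mRNA measured by TaqMan qRT-PCR, normalized to ACTB/GAPDH/POLR2A, bidirectional fit versus DMSO.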

Read-out in assay [10]: solute carrier (SLC22A1), SLC22A1 (gene 6580)
Put plainly: LTEA_HepaRG_SLC22A1: Life Technologies and Expression Analysis (LTEA) Assay for solute carrier (SLC22A1) using HepaRG (AID 2283524). The method in brief:
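Human HepaRG cells were plated 48 h, switched to serum-free induction medium, then exposed in duplicate for 48 h to 8-point half-log series from 100 uM in 0.5% DMSO. SLC22A1 mRNA measured by qRT-PCR, normalized to ACTB/GAPDH/POLR2A, fitted bidirectionally versus DMSO.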

Read-out in assay [11]: Pyruvate Dehydrogenase Kinase 4 (PDK4), PDK4 (gene 5166)
Put plainly: LTEA_HepaRG_PDK4: Life Technologies and Expression Analysis (LTEA) Assay for Pyruvate Dehydrogenase Kinase 4 (PDK4) using HepaRG (AID 2283525). The method in brief:
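Differentiated human HepaRG cells, pre-cultured 48 h, were exposed in duplicate for 48 h in serum-free induction medium to eight half-log concentrations up to 100 uM in 0.5% DMSO. PDK4 mRNA was quantified by qRT-PCR, normalized to ACTB, GAPDH and POLR2A, bidirectional fitting versus DMSO.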

Read-out in assay [12]: NAD(P)H dehydrogenase [quinone] 1 (NQO1), NQO1 (gene 1728)
Put plainly: LTEA_HepaRG_NQO1: Life Technologies and Expression Analysis (LTEA) Assay for NAD(P)H dehydrogenase [quinone] 1 (NQO1) using HepaRG (AID 2283526). An outline of the steps: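 Differentiated HepaRG cells, plated 48 h and then switched to serum-free induction medium, were exposed in duplicate for 48 h to 8-point half-log concentrations up to 100 uM in 0.5% DMSO. mRNA measured by qRT-PCR, normalized to ACTB, GAPDH, POLR2A; bidirectional fit versus DMSO.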

Read-out in assay [13]: Nuclear factor erythroid 2-related factor 2 (Homo sapiens) (UniProt Q16236)
Put plainly: LTEA_HepaRG_NFE2L2: Life Technologies and Expression Analysis (LTEA) Assay for Nuclear factor erythroid 2-related factor 2 (NFE2L2) Transcription Factor using HepaRG (AID 2283527).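 Also: TaqMan qRT-PCR transcript level normalised to ACTB GAPDH and POLR2A housekeeping genes.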 An outline of the steps:
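Differentiated human HepaRG cells in serum-free induction medium were exposed for 48 h to eight concentrations (top 100 uM, half-log dilutions, 0.5% DMSO), in duplicate. NFE2L2 mRNA was quantified by TaqMan qRT-PCR, normalized to ACTB, GAPDH and POLR2A, with bidirectional fitting versus DMSO.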

Read-out in assay [14]: succinate dehydrogenase complex iron sulfur subunit B (SDHB), SDHB (gene 6390)
Put plainly: LTEA_HepaRG_SDHB: Life Technologies and Expression Analysis (LTEA) Assay for succinate dehydrogenase complex iron sulfur subunit B (SDHB) using HepaRG (AID 2283528). An outline of the steps: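 A human HepaRG culture in serum-free induction medium received test chemicals for 48 h over an eight-point range capped at 100 uM. SDHB expression change was quantified by qRT-PCR.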

Read-out in assay [15]: Signal transducer and activator of transcription 3 (Homo sapiens) (UniProt P40763)
Put plainly: LTEA_HepaRG_STAT3: Life Technologies and Expression Analysis (LTEA) Assay for Signal transducer and activator of transcription (STAT3) using HepaRG (AID 2283529). The method in brief:
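Differentiated human HepaRG cells in serum-free induction medium were exposed in duplicate for 48 h to eight half-log concentrations up to 100 uM in 0.5% DMSO. STAT3 mRNA was quantified by TaqMan qRT-PCR, normalized to ACTB, GAPDH and POLR2A, and fitted bidirectionally against DMSO.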

Read-out in assay [16]: solute carrier (SLCO1B1), SLCO1B1 (gene 10599)
Put plainly: LTEA_HepaRG_SLCO1B1: Life Technologies and Expression Analysis (LTEA) Assay for solute carrier (SLCO1B1) using HepaRG (AID 2283530). The method in brief: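 Human HepaRG cultures treated for 48 h with an eight-concentration half-log series topping at 100 uM; SLCO1B1 measured by qRT-PCR and fitted bidirectionally relative to DMSO.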

Read-out in assay [17]: sulfotransferase 2A1 (SULT2A1), SULT2A1 (gene 6822)
Put plainly: LTEA_HepaRG_SULT2A1: Life Technologies and Expression Analysis (LTEA) Assay for sulfotransferase 2A1 (SULT2A1) using HepaRG (AID 2283531). An outline of the steps:
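Gene-expression endpoint in a human liver cell line: SULT2A1 mRNA change after 48 h chemical treatment, curves fitted in both directions relative to 0.5% DMSO vehicle. Concentrations spanned eight half-log steps from 100 uM.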

Read-out in assay [18]: Transforming Growth Factor (TGFA), TGFA (gene 7039)
Put plainly: LTEA_HepaRG_TGFA: Life Technologies and Expression Analysis (LTEA) Assay for Transforming Growth Factor (TGFA) using HepaRG (AID 2283532). The method in brief: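 Differentiated human HepaRG cells, plated 48 h then switched to serum-free induction medium, were exposed in duplicate for 48 h to 8-point half-log series from 100 uM in 0.5% DMSO. TGFA mRNA measured by qRT-PCR, normalized to ACTB/GAPDH/POLR2A, bidirectional fit versus DMSO.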

Read-out in assay [19]: matrix metalloproteinase-3 (MMP3), MMP3 (gene 4314)
Put plainly: LTEA_HepaRG_MMP3: Life Technologies and Expression Analysis (LTEA) Assay for matrix metalloproteinase-3 (MMP3) using HepaRG (AID 2283519). An outline of the steps:
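Differentiated human HepaRG cells, plated 48 h on collagen I, were exposed in duplicate for 48 h in serum-free induction medium to eight half-log concentrations up to 100 uM in 0.5% DMSO. MMP3 mRNA was quantified by TaqMan qRT-PCR, normalised to ACTB, GAPDH and POLR2A.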

Activity calls are given as the source filed them. The calls were made as follows: active = hit-call score of the fitted dose curve at least 0.9, where 1 is the maximum; inactive = score below 0.9.

Signal transducer and activator of transcription 3 (Homo sapiens), sequence (P40763 whole entry, looked up): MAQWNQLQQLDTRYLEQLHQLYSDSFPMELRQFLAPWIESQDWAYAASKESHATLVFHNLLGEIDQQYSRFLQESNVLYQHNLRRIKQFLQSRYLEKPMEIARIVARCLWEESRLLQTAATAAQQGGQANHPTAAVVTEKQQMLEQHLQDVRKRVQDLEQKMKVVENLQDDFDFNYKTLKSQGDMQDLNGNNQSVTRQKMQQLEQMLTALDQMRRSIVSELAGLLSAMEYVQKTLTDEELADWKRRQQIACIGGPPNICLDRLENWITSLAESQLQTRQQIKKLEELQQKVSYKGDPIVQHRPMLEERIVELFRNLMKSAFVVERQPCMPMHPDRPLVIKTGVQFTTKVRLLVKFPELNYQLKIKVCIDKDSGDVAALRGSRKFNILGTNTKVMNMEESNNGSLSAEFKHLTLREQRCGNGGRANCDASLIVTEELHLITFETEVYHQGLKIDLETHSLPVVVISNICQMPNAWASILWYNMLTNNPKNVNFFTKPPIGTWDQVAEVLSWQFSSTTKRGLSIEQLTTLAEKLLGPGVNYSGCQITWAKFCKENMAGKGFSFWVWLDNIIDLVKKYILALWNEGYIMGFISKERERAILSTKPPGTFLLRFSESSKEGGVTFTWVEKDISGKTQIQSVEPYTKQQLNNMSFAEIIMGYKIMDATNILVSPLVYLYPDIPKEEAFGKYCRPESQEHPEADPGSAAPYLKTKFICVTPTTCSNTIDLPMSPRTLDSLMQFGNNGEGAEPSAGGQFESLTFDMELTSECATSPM
Nuclear factor erythroid 2-related factor 2 (Homo sapiens), sequence (Q16236 whole entry, looked up): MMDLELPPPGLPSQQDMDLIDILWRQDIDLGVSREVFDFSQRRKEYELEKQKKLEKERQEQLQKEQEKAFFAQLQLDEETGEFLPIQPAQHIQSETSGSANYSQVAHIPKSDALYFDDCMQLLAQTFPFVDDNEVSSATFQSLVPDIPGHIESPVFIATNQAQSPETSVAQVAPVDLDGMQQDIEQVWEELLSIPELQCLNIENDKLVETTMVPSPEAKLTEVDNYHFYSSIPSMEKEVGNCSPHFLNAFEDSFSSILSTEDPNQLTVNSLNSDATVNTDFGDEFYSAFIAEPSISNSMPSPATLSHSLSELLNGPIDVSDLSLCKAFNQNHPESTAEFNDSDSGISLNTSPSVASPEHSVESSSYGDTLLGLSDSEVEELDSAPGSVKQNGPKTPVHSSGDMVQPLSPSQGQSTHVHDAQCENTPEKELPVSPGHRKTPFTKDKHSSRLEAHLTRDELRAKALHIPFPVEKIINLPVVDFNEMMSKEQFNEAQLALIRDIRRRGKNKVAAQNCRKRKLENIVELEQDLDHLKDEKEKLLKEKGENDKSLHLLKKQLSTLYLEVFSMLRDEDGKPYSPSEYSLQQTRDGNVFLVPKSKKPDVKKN
Nuclear factor NF-kappa-B p105 subunit (Homo sapiens), sequence (P19838 whole entry, looked up): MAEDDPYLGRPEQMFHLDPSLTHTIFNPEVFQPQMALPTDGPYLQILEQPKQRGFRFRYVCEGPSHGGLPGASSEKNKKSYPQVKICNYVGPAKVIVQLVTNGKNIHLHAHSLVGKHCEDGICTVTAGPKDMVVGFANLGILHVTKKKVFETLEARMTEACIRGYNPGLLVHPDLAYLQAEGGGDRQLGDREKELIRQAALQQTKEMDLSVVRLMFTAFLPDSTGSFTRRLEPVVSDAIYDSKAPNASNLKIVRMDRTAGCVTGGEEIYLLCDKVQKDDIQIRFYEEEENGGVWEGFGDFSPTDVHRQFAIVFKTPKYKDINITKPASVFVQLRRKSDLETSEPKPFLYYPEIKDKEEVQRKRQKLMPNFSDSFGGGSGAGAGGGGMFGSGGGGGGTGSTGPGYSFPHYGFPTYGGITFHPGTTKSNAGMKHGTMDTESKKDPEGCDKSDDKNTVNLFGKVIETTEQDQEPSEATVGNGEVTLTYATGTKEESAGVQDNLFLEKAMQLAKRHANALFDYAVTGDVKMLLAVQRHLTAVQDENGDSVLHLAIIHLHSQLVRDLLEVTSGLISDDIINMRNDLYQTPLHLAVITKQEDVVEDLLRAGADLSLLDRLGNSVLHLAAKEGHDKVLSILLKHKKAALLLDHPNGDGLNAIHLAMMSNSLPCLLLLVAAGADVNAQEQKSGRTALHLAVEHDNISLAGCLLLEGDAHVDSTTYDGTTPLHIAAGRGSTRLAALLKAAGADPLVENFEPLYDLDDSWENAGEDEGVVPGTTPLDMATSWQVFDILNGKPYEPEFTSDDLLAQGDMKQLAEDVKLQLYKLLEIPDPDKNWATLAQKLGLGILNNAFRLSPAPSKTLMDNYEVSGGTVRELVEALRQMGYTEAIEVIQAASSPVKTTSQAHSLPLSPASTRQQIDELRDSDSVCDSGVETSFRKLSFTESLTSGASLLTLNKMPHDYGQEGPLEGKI

On to `O=C1CCCCCN1`, for which the outcome was “inactive” in assay [1]; “inactive” in assay [2]; “inactive” in assay [3]; “inactive” in assay [4]; “inactive” in [5]; “inactive” with MYC, MYC (gene 4609). Also, the result in assay [6], in [7], in assay [8], in [9], in assay [10] and in [11] was inactive. Also, the compound was called inactive in assay [12], in [13], in assay [14], in assay [15], in [16] and in [17]. In addition, in assay [18], the result was inactive.
`Nc1ccc(Nc2ccccc2)cc1`: the outcome in [1] is “inactive”; in [3], “inactive”; in assay [4], “inactive”; in assay [5] it was “inactive”; with MYC, MYC (gene 4609), “inactive”; in assay [7] it was “inactive”. Moreover, the outcome in assay [8], in assay [9], in [10], in assay [11], in [12] and in [13] was inactive. Also, the outcome in assay [14], in assay [15], in assay [17] and in [18] was inactive. In addition, the AC50 (as a rule, the midpoint of the concentration-response curve, whichever way the signal moves) in assay [2] is 83.4 µM (active); in assay [6], 79.9 µM (active); in assay [16], 35.4 µM (active).
In the case of `CC(=O)c1ccc2c(c1)[C@H](NC(=O)c1ccc(F)cc1)[C@@H](O)C(C)(C)O2`, the outcome in assay [1] was “inactive”; in [2] it was “inactive”; in assay [3], “inactive”; in assay [4] it was “inactive”; in assay [5] it was “inactive”; in the assay with MYC, MYC (gene 4609) it was “inactive”. Further, the outcome in [19], in [6], in [8], in assay [9], in [10] and in assay [11] was inactive. The result in assay [12], in [13], in assay [14], in [15], in assay [16] and in assay [17] was inactive. In addition, the result in assay [18] was inactive.
